Experimental data taken from PubChem BioAssay (EPA / NIEHS).
Results filed as inconclusive are left out. Calls of active or inactive are those of the source. How the source made its calls, unless noted: active means hit-call score of the fitted dose curve at least 0.9, where 1 is the maximum; inactive means score below 0.9.

Tests used:
[1] = ATG_NFI_CIS: Attagene CIS-FACTORIAL HepG2 Assay for human Nuclear Factor I (NFI) (AID 2282989); details: HepG2 cis-regulatory reporter, NFI response element transcription; actives raise or lower the signal
How it was run: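 Multiplexed cis-reporter system in human HepG2 cells reports native TF activity as reporter mRNA induction 24 h post-dose. Fragments labelled with 6-FAM, HpaI-digested and resolved by capillary electrophoresis; activity fitted both directions versus DMSO.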

[2] = target: Myc proto-oncogene protein (Homo sapiens) (UniProt P01106); assay: ATG_Myc_CIS: Attagene CIS-FACTORIAL HepG2 Assay for human Myelocytomatosis (Myc) Proto-Oncogene Transcription Factor (AID 2282990); details: HepG2, Attagene cis-reporter transcription factor activity; actives raise or lower the signal
Sequence of Myc proto-oncogene protein (Homo sapiens) (P01106 whole entry, looked up): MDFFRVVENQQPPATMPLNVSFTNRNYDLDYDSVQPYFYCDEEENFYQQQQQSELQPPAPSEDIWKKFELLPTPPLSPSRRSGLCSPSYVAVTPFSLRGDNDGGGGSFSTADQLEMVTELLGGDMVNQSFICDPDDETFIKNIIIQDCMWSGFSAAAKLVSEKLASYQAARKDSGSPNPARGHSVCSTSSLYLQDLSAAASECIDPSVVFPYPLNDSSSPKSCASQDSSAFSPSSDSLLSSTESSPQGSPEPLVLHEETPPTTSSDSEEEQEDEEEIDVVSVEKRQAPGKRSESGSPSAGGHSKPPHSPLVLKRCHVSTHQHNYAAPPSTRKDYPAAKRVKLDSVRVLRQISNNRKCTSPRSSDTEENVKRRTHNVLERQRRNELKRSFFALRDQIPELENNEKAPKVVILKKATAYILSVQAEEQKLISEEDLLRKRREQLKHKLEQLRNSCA
How it was run: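 HepG2 cells transiently transfected with multiple cis-promoter-driven reporter transcription units, so endogenous TF activity is read. After 24 h compound exposure, reporter mRNA was quantified by RT-PCR, 6-FAM labelling, HpaI digestion and capillary electrophoresis; bidirectional fit versus DMSO.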

[3] = ATG_NF_kB_CIS: Attagene CIS-FACTORIAL HepG2 Assay for human Nuclear Factor Kappa B (NF-kB) (AID 2282991); details: HepG2 Attagene cis-factorial NF-kB reporter mRNA; actives raise or lower the signal
How it was run: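 Measures mRNA induction of an NF-kB-responsive cis-element reporter in HepG2 cells transfected with multiple reporter units, sampled 24 h post-dosing; quantified by fluorescence after RT-PCR and capillary electrophoresis, fitted for activation or inhibition against DMSO.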

[4] = ATG_NRF2_ARE_CIS: Attagene CIS-FACTORIAL HepG2 Assay for human Nuclear Factor Erythroid 2 Related Factor 2 (NFR2) response to Antioxidant Response Elements (ARE) (AID 2282992); details: HepG2 Attagene ARE/NRF2 reporter, transcription factor activity; actives raise or lower the signal;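 on AC50: reporter mRNA level measured by RT-PCR and capillary electrophoresis fluorescence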
How it was run: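 Multiplexed reporter mRNA profiling in HepG2 after a 24 h chemical exposure. Curves fitted in both directions relative to DMSO negative control.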

[5] = ATG_Oct_MLP_CIS: Attagene CIS-FACTORIAL HepG2 Assay for human Octamer-Binding Transcription Factor (Oct) (AID 2282993); details: HepG2 Attagene cis-factorial Oct reporter, mRNA; actives raise or lower the signal
How it was run: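 After 24 h compound exposure, transfected HepG2 cells were lysed for total RNA; reporter-specific cDNA was PCR-amplified, fluorescently labelled and sized by capillary electrophoresis. Bidirectional curve fitting used DMSO as baseline.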

[6] = target: human Peroxisome Proliferator-activated Receptor delta (PPARd), PPARD (gene 5467) (UniProt Q03181); assay: ATG_PPARd_TRANS: Attagene TRANS-FACTORIAL HepG2 Assay for human Peroxisome Proliferator-activated Receptor delta (PPARd) (AID 2283002; active means hit-call score of the fitted dose curve at least 0.9, where 1 is the maximum)
Sequence of human Peroxisome Proliferator-activated Receptor delta (PPARd), PPARD (gene 5467) (Q03181 whole entry, looked up, the tested form may be a part): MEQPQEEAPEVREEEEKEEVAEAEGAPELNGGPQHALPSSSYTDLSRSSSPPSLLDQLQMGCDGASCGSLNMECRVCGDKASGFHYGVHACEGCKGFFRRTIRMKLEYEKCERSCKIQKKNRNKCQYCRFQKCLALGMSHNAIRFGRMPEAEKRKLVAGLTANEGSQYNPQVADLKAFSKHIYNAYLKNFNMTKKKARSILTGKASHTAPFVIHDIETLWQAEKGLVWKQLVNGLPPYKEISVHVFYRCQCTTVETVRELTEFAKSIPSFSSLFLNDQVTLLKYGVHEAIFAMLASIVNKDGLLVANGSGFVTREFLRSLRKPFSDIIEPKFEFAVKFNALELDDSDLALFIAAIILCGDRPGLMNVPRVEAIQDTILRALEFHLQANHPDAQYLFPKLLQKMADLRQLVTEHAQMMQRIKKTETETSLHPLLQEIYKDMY
How it was run: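 HepG2 cells transiently transfected with multiplexed GAL4-UAS reporter units and exogenous chimeric NR-Gal4 proteins; 24 h compound exposure. Reporter mRNA measured by RT-PCR, 6-FAM labelling, HpaI digestion and capillary electrophoresis; gain of signal versus DMSO.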

[7] = target: Peroxisome proliferator-activated receptor gamma (Homo sapiens) (UniProt P37231); assay: ATG_PPARg_TRANS: Attagene TRANS-FACTORIAL HepG2 Assay for human Peroxisome Proliferator-activated Receptor-gamma (PPARg) (AID 2283007; active means hit-call score of the fitted dose curve at least 0.9, where 1 is the maximum)
Sequence of Peroxisome proliferator-activated receptor gamma (Homo sapiens) (P37231 whole entry, looked up, the tested form may be a part): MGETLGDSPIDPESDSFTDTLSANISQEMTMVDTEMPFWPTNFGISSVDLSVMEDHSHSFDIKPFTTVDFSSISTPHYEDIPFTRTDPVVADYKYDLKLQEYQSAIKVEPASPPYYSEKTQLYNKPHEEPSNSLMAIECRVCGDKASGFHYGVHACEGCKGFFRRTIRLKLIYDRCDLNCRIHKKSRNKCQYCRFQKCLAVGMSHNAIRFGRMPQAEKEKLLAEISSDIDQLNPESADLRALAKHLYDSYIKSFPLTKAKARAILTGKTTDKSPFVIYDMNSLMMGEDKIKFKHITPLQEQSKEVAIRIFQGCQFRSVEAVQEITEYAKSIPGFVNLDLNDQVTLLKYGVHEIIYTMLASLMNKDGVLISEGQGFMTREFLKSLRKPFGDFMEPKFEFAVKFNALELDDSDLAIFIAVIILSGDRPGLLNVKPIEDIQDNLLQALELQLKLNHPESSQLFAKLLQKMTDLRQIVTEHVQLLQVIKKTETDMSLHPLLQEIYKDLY
How it was run: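 Gain-of-signal endpoint relative to DMSO, derived from reporter mRNA levels quantified by RT-PCR and capillary electrophoresis. Cells were HepG2 transiently expressing a chimeric NR-Gal4 construct with GAL4-UAS reporters, exposed to chemicals for 24 h.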

[8] = target: Cellular tumor antigen p53 (Homo sapiens) (UniProt P04637); assay: ATG_p53_CIS: Attagene CIS-FACTORIAL HepG2 Assay for human p53 Transcription Factor (AID 2282994); details: HepG2 p53 cis-element reporter, Attagene mRNA; actives raise or lower the signal
Sequence of Cellular tumor antigen p53 (Homo sapiens) (P04637 whole entry, looked up): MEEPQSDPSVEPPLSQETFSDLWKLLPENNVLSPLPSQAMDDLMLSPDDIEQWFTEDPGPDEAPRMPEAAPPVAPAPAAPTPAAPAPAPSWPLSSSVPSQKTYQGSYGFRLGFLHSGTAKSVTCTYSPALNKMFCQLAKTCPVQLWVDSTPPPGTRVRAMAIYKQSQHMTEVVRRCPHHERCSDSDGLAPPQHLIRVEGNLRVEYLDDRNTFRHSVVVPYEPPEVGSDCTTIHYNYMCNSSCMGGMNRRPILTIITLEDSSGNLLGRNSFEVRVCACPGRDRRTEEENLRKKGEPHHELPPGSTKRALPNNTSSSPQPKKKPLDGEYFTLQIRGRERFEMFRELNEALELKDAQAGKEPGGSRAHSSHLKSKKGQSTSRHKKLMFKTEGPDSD
How it was run: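 Multiplexed reporter mRNA assay in human HepG2 liver cells; cis-regulated units report endogenous factor activity. Values come from bidirectional curve fitting against DMSO negative control after 24 h treatment.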

[9] = target: human Peroxisome Proliferator-activated Receptor alpha (PPARa), PPARA (gene 5465) (UniProt Q07869); assay: ATG_PPARa_TRANS: Attagene TRANS-FACTORIAL HepG2 Assay for human Peroxisome Proliferator-activated Receptor alpha (PPARa) (AID 2283001; active means hit-call score of the fitted dose curve at least 0.9, where 1 is the maximum)
Sequence of human Peroxisome Proliferator-activated Receptor alpha (PPARa), PPARA (gene 5465) (Q07869 whole entry, looked up, the tested form may be a part): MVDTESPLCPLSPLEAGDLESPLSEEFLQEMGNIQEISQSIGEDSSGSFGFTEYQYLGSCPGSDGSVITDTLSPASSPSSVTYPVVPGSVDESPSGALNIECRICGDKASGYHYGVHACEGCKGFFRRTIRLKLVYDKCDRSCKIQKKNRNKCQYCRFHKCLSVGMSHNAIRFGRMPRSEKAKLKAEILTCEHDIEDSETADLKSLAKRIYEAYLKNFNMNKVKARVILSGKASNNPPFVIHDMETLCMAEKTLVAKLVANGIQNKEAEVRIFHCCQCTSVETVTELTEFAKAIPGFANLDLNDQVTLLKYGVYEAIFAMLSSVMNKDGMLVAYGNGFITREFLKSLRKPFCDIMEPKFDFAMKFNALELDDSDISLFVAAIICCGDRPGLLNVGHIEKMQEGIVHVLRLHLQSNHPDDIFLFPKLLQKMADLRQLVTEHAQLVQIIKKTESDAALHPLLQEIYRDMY
How it was run: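 HepG2 cells transiently transfected with multiplexed GAL4-UAS reporter units and chimeric NR-Gal4 constructs were dosed for 24 h. Reporter mRNA was measured by RT-PCR with fluorescent labelling and capillary electrophoresis; gain of signal fitted against DMSO.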

[10] = target: Nuclear receptor subfamily 1 group I member 2 (Homo sapiens) (UniProt O75469); assay: ATG_PXR_TRANS: Attagene TRANS-FACTORIAL HepG2 Assay for human Pregnane X Receptor (PXR) (AID 2283008; active means hit-call score of the fitted dose curve at least 0.9, where 1 is the maximum)
Sequence of Nuclear receptor subfamily 1 group I member 2 (Homo sapiens) (O75469 whole entry, looked up, the tested form may be a part): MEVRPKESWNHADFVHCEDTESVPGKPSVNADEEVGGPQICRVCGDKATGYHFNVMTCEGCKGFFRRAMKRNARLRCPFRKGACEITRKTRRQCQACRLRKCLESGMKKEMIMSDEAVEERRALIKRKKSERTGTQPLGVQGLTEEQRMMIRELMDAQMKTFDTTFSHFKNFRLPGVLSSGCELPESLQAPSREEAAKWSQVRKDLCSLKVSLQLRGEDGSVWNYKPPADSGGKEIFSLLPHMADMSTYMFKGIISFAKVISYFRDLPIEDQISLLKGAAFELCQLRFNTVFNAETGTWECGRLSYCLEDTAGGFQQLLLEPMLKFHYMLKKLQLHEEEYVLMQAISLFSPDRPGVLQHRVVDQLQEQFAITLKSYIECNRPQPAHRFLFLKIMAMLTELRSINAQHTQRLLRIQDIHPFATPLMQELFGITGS
How it was run: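 Measures mRNA induction of a GAL4-UAS-driven reporter in human HepG2 cells transiently expressing PXR fused to Gal4, following 24 h treatment. DMSO served as negative control and baseline.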

[11] = BSK_3C_TissueFactor: BioMAP Diversity Plus: 3C Assay for Tissue Factor Biomarker Activity (AID 2282997); details: BioMAP 3C HUVEC, tissue factor biomarker readout; actives raise or lower the signal
How it was run: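 Primary human umbilical vein endothelial cells in the 3C system were exposed to test chemical for 24 h, then Tissue Factor measured by ELISA. Activity was fitted bidirectionally against DMSO as negative control and baseline.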

[12] = BSK_3C_uPAR: BioMAP Diversity Plus: 3C Assay for Urokinase-type plasminogen activator receptor (uPAR) Biomarker Activity (AID 2282998); details: BioMAP 3C HUVEC, uPAR biomarker ELISA; actives raise or lower the signal
How it was run: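 Values derive from bidirectional curve fitting relative to DMSO, which served as baseline of activity. uPAR was measured by ELISA in human umbilical vein endothelial primary cultures 24 h after compound addition.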

[13] = BSK_3C_VCAM1: BioMAP Diversity Plus: 3C Assay for Vascular cell adhesion molecule 1 (VCAM1) Biomarker Activity (AID 2282999); details: BioMAP 3C HUVEC, VCAM1 ELISA, cytokine-stimulated; actives raise or lower the signal
How it was run: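 Human umbilical vein endothelial cells were dosed with compound for 24 h, after which cell-surface VCAM-1 was quantified by ELISA. Bidirectional curve fitting used DMSO as negative control and activity baseline.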

[14] = BSK_4H_Eotaxin3: BioMAP Diversity Plus: 4H Assay for Eotaxin 3 Biomarker Activity (AID 2283000); details: primary human endothelial cells (HUVEC); actives raise or lower the signal
How it was run: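 HUVEC, 24 h post-dose, ELISA for Eotaxin-3/CCL26. Gain or loss of signal fitted bidirectionally vs DMSO baseline.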

[15] = read-out: Intercellular Adhesion Molecule 1 (ICAM1), ICAM1 (gene 3383); assay: BSK_3C_ICAM1: BioMAP Diversity Plus: 3C Assay for Intercellular Adhesion Molecule 1 (ICAM1) Biomarker Activity (AID 2283003); details: primary human endothelial cells (HUVEC); actives raise or lower the signal
How it was run: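 Primary human umbilical vein endothelial cells in the BioMAP 3C system were exposed to chemicals for 24 h, then ICAM-1 was quantified by ELISA. Activity was fitted bidirectionally against the DMSO negative control baseline.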

[16] = BSK_3C_Proliferation: Cell Proliferation Assessment in the BioMAP Diversity Plus: 3C Assay (AID 2283006); details: primary human endothelial cells (HUVEC);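 further: potency may reflect either rise or fall in cell number versus DMSO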
How it was run: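 Human umbilical vein endothelial cells were grown sub-confluent and exposed to chemical for 48 h, then fixed with 10% TCA and stained with 0.1% sulforhodamine B; absorbance at 560 nm gave relative cell number, fitted bidirectionally against DMSO baseline.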

[17] = target: human RAR-related Orphan Receptor beta (RORb), RORB (gene 6096) (UniProt Q92753); assay: ATG_RORb_TRANS: Attagene TRANS-FACTORIAL HepG2 Assay for human RAR-related Orphan Receptor beta (RORb) (AID 2283010; active means hit-call score of the fitted dose curve at least 0.9, where 1 is the maximum)
Sequence of human RAR-related Orphan Receptor beta (RORb), RORB (gene 6096) (Q92753 whole entry, looked up, the tested form may be a part): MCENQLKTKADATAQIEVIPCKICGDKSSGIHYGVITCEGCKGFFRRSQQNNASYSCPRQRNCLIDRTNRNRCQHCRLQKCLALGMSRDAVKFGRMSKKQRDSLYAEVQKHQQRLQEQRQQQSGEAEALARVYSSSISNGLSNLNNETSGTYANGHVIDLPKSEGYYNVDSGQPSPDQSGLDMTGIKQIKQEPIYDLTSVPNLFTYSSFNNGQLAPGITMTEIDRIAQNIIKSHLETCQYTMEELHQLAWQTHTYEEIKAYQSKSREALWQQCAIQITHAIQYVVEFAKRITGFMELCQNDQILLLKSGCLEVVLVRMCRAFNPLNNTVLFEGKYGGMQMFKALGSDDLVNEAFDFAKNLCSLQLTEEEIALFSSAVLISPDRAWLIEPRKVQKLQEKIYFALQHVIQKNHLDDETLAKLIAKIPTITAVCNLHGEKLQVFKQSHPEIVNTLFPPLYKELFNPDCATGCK
How it was run: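 HepG2 cells were transiently transfected with multiplexed GAL4-UAS reporter units expressing chimeric nuclear receptor–GAL4 proteins, then dosed for 24 h. Reporter mRNA was quantified by RT-PCR with fluorescent labelling and capillary electrophoresis; gain of signal was fitted relative to DMSO.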

Measured: AC50

COC(=O)C1=C(C)NC(C)=C(C(=O)OCCN(C)Cc2ccccc2)C1c1cccc([N+](=O)[O-])c1 (centres undefined)
active: [7] 27.7 µM
inactive: [1] | [2] | [3] | [4] | [5] | [6]

O=C1O[C@@H]2[C@@H](O)[C@H](O)O[C@@H]2[C@H]1O
inactive: [1] | [2] | [3] | [4] | [8] | [9] | [7] | [10]

c1ccc2sc(SN(C3CCCCC3)C3CCCCC3)nc2c1
active: [2] 8.17 µM | [12] 7.59 µM | [16] 8.86 µM | [10] 0.629 µM
not listed: [8] | [9]
inactive: all other assays above

ClCCCl
inactive: [1] | [2] | [3] | [4] | [8] | [6] | [7] | [10] | [17]

O=C1OC2(c3cc(Br)c(O)c(Br)c3Oc3c2cc(Br)c(O)c3Br)c2c(Cl)c(Cl)c(Cl)c(Cl)c21
inactive: [1] | [2] | [3] | [8] | [6] | [17]
active: [4] 35.3 µM | [11] 4.1 µM | [12] 1.86 µM | [13] 4.58 µM | [14] 3.71 µM | [15] 7.39 µM | [16] 8.03 µM | [7] 34.7 µM | [10] 4.84 µM
